Test results as given in PubChem BioAssay (NCI).
About 83,000 compounds went through this panel and 20% of them were active in at least one assay; those are over-represented in the sample as a whole.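 Testing used 96-well plates and a 48-hour single-concentration exposure. Example: -40 means 40% of the starting cells died.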 Unmarked numbers belong to inactive results. The source made the active and inactive calls. The calls were made as follows: active = growth percent below 10; inactive = the rest.

Legend:
Assay in all cases: NCI-60 one-dose screen, 48 h (100 = growth as untreated, 0 = no growth, -100 = all killed)
Settings in all cases: 10 µM unless noted
T-47D breast = system: T-47D breast
BT-549 breast = system: BT-549 breast
MDA-MB-435 melanoma = system: MDA-MB-435 melanoma
SW-620 colon = system: SW-620 colon
MCF7 breast = system: MCF7 breast
HCT-116 colon = system: HCT-116 colon
HCC-2998 colon = system: HCC-2998 colon
KM12 colon = system: KM12 colon

SMILES	growth (T-47D breast)	growth (BT-549 breast)	growth (MDA-MB-435 melanoma)	growth (SW-620 colon)	growth (MCF7 breast)	growth (HCT-116 colon)	growth (HCC-2998 colon)	growth (KM12 colon)
COc1ccc(OC)c(/C=C/C(=O)N/N=C/c2ccccc2)c1	39.7%	60.8%	-7.51% (active)	28.7%	17.3%	14.2%	66.4%	31%
Cc1ccc2nc(NC(=O)CSc3nc(Cl)c(C#N)c(-c4ccccc4)n3)sc2c1	89.1%	103%	98.8%	103%	91.7%	102%	108%	110%
O=C(Nc1ccc(Cl)cc1F)c1ccccc1O	29.9%	24.9%	41.3%	60.4%	47.6%	34.6%	77.1%	54.4%
O=C(Cc1ccc(F)c(Cl)c1)Nc1cc(C2(C(F)(F)F)CC2)nn1CC1CCCCC1	-0.285% (active)	5.11% (active)	3.02% (active)	12.6%	-0.278% (active)	5.8% (active)	14.9%	0.921% (active)
CCc1ccc2nc(NC(=O)Cc3csc(NC(=O)c4ccco4)n3)sc2c1	55.1%	57.4%	90.6%	101%	18.3%	78%	101%	78.6%
N#Cc1cccc(NC(=O)c2cc(-c3ccc(F)cc3F)ccc2O)c1	16.1%	5.92% (active)	8.27% (active)	18.8%	3.66% (active)	7.36% (active)	26.5%	7.89% (active)
Cc1cc2nc3ccc(N=Nc4ccc(N(C)C)cc4)cc3n(-c3ccccc3)c-2cc1=N	-57.2% (active)	-82.2% (active)	-97.5% (active)	-88.9% (active)	-65.1% (active)	-60.2% (active)	-81.8% (active)	-91.2% (active)
C#Cc1cccc(NC(=O)Nc2ccccc2NC(=O)CCl)c1	1.49% [8.25 µM] (active)	-27% [8.25 µM] (active)	-68.7% [8.25 µM] (active)	-5.75% [8.25 µM] (active)	0.96% [8.25 µM] (active)	0.401% [8.25 µM] (active)	-29.4% [8.25 µM] (active)	-37.6% [8.25 µM] (active)
CSc1nc2ccc(C)cc2cc1/C=N/O	71%	73.2%	91.5%	85.6%	86.3%	81.1%	96.6%	93.7%
O=c1c2cccc(Cl)c2sc2c(NCCCNCCO)nc3ccccc3c12	42.7%	80.1%	-87.1% (active)	-97.6% (active)	15.3%	-58.9% (active)	-88% (active)	-62.1% (active)
CCCCCCCNC(=O)CCCNc1ncnc2c1ncn2-c1cccc(C(C)O)c1 (stereo not drawn)	74.1%	93.5%	97.5%	101%	86.6%	104%	103%	95.6%
O=C(Nc1c2ccccc2nc2ccccc12)c1ccccc1CN1C(=O)c2ccccc2C1=O	33.4%	76.2%	30.3%	15.5%	10.3%	16.1%	41.4%	26%
O=c1ccn(Cc2cn(-c3c4ccccc4nc4ccccc34)nn2)c(=O)[nH]1	38%	100%	99.4%	93%	36.4%	92.4%	90.5%	104%
Cn1cc(-c2ccc3cc(-c4ccc(CC(=O)Nc5cc(C(C)(C)C)nn5C)cc4)cnc3c2)cn1	-0.815% (active)	-8.22% (active)	5.58% (active)	20.1%	13.4%	11.5%	32.9%	-33.3% (active)
CNc1nc2c(s1)C(c1cccc(F)c1)CC(=O)N2 (stereo not drawn)	94.8%	94.5%	99.9%	102%	95.2%	99.8%	104%	101%
CCCCCCNC(=O)Oc1ccc(/C(=C(\C)c2ccc(OC)cc2)c2ccc(OCCN3CCCCC3)cc2)cc1	48%	70.4%	66.7%	55.3%	22.7%	34.5%	80.6%	43.5%
OC(COc1ccccc1)CN1CCN(c2ccc(Cl)cc2)CC1 (stereo not drawn)	102%	101%	121%	98.7%	102%	92.6%	109%	98%
COc1ccc2nc(NC(=O)c3cccnc3Nc3ccc(S(N)(=O)=O)cc3)sc2c1	84.6%	84.7%	91.5%	109%	110%	93.5%	114%	97.8%
Cc1ccc2sc3c(NCCCN)nc4ccccc4c3c(=O)c2c1	54.6%	96.8%	-71.7% (active)	-79.7% (active)	-21.2% (active)	-53.2% (active)	-86.1% (active)	-74.6% (active)

SMILES	growth (T-47D breast)	growth (BT-549 breast)	growth (MDA-MB-435 melanoma)	growth (SW-620 colon)	growth (MCF7 breast)	growth (HCT-116 colon)	growth (HCC-2998 colon)	growth (KM12 colon)
CC1Cc2c(ncn3c(-c4ccc(F)cc4)nnc23)N(C)c2ccccc21 (stereo not drawn)	35.1%	80.1%	59.2%	36.2%	52.2%	86%	80.3%	72.2%
COc1ccc2c(c1)nc(NNC(=O)c1cnccn1)c1cccn12	22.4%	37.9%	33.7%	29.6%	10.7%	20.3%	49.7%	24.8%
CC(=O)CC(c1ccccc1)c1c(C)[nH]c2ccccc12 (stereo not drawn)	99.5%	112%	100%	92.1%	96.2%	89.6%	110%	100%
CS(=O)(=O)N(c1cc(-c2ccc3ncnc(Nc4ccc(F)c(Cl)c4)c3c2)cnc1Cl)S(C)(=O)=O	-11% (active)	22%	43.8%	46.3%	12%	45.1%	45.1%	67.1%
O=C(CSc1nc2ccccc2[nH]1)Nc1cccc(Cl)c1	83.4%	103%	102%	95.7%	102%	-54.9% (active)	103%	99.5%
c1ccc(CO[C@H]2CO[C@H]3[C@@H]2OC[C@@H]3Oc2ccc(Nc3ncnc4ccsc34)cc2)cc1	38.9%	68.9%	83.9%	87.6%	64.9%	68.9%	104%	86.2%
NCCCNc1nc2ccccc2c2c(=O)c3cc(F)cc(F)c3sc12	92.7%	93.4%	-91.2% (active)	-75.6% (active)	75.5%	53.2%	75.3%	79.1%
CCOC(=O)Cn1c(=O)c2c(c3ccccc3n2C)n2nnc(-c3ccccc3)c12	104%	114%	113%	109%	75.1%	90%	109%	104%
O=CN1N=C(c2ccc(Nc3ccnc4cc(Cl)ccc34)cc2)CC1c1ccccc1 (stereo not drawn)	31.7%	39.1%	8.64% (active)	31.8%	18.2%	24%	36.2%	35.9%
O=c1n(Cc2ccc3ccccc3c2)ccn1Cc1ccc2ccccc2c1	55.5%	92.4%	107%	102%	97.6%	70.6%	103%	96.4%
Cc1ccc(S(=O)(=O)N/N=C/C2(c3ccccc3)CC2)cc1	101%	102%	104%	97.1%	88.6%	98.7%	111%	107%
COc1nc2ccccc2cc1-c1nc2c(cnn2-c2ccccc2)c(=O)[nH]1	50.1%	38.5%	-20.9% (active)	20.8%	20.9%	42.1%	73.3%	29%
Cc1nc2cnc(N)c(C#Cc3cncc(C(=O)Nc4ccc(CN5CCN(C)CC5)c(C(F)(F)F)c4)c3)c2nc1C	45.2%	35.6%	0.973% (active)	-20.9% (active)	1.7% (active)	0.345% (active)	11.5%	-17.4% (active)
NCCOc1ncccc1/C=C1\c2ccccc2-c2ccc(C(F)F)cc21	51.5%	87.3%	82.3%	38.4%	21.6%	42.1%	24.2%	78.8%
Cc1cc(N2CCCC2)nc(N(CCCNc2ccnc3cc(Cl)ccc23)Cc2ccccn2)n1	68.6%	64.9%	19.1%	44.5%	47.3%	16.3%	79.5%	63.8%
COc1cc(/C=C/c2ccccc2)cc(OC)c1	77.9%	101%	103%	100%	71.4%	92.4%	102%	95.6%
O=C(O)c1cn(C2CC2)c2cc(N3CCN(C(=O)Nc4nc(-c5ccc(Cl)cc5)cs4)CC3)c(F)cc2c1=O	5.75% (active)	0.292% (active)	9.36% (active)	20.2%	2.95% (active)	14.8%	30.6%	8.97% (active)
CCN(CC)c1ccc(C2=NN(C(C)=O)C(c3cc(OC)c(OC)c(OC)c3)C2)cc1 (stereo not drawn)	47.2%	-36.3% (active)	-53% (active)	22.3%	27%	6.95% (active)	-6.47% (active)	-17% (active)
CNc1ccc(Nc2cccc(C)c2)c2c1C(=O)c1ccccc1C2=O	40.9%	110%	135%	85.4%	10.2%	92.4%	88.5%	48.4%

SMILES	growth (T-47D breast)	growth (BT-549 breast)	growth (MDA-MB-435 melanoma)	growth (SW-620 colon)	growth (MCF7 breast)	growth (HCT-116 colon)	growth (HCC-2998 colon)	growth (KM12 colon)
O=c1c2cc(C(F)(F)F)ccc2sc2c(NCCCNCCO)nc3ccccc3c12	-6.02% (active)	86.1%	-73% (active)	-75.9% (active)	-59.7% (active)	-72.8% (active)	-89.8% (active)	-67.8% (active)
COc1cccc2c(=O)c3c(sc12)c(N1CCNCC1)nc1ccccc13	85.5%	97.6%	54.7%	-39.2% (active)	53.2%	-52.4% (active)	11.1%	46.3%
CCCCC1CCCC12NC(=O)NC2=O (stereo not drawn)	91.7%	95.1%	109%	102%	105%	99.4%	96.9%	106%
COc1cc(/C=C/C(=O)/C=C/c2cc(OC)c3c(c2OC)OCO3)c(OC)c2c1OCO2	31%	31.4%	11.5%	17.8%	19.1%	2.58% (active)	107%	37%
C[C@H](C(=O)Nc1ccc(S(N)(=O)=O)cc1)S(=O)(=O)c1ccccc1	93.2%	96.8%	102%	110%	96.1%	92.1%	111%	104%
Cc1cc(O)c(C2=NN(c3ccc(S(N)(=O)=O)cc3)C(/C=C/c3ccccc3)C2)cc1Cl (stereo not drawn)	25.7%	52.4%	47.4%	51.9%	33.8%	10.6%	50.5%	57.6%
Cc1onc2c(-c3ccccc3)n[nH]c(=O)c12	83.3%	67.7%	96.9%	111%	89.8%	104%	94.8%	107%
COc1cc(CNS(=O)(=O)c2ccc(C)cc2)ccc1OCc1cn(-c2ccccc2)nn1	66.5%	88.1%	99.9%	98.9%	92.7%	85.1%	117%	99.4%
CNc1nc2c(s1)C(c1cc(F)ccc1F)CC(=O)N2 (stereo not drawn)	63.6%	80.5%	-51.6% (active)	30.9%	36.5%	53.5%	88.1%	52.9%
N#Cc1c(Nc2cccc(Cl)c2)sc(C(=O)c2cc3cc(Cl)ccc3o2)c1N	73.7%	113%	86.3%	18.2%	70.2%	72.4%	105%	34.5%
CCN1C(=O)N(CC)C2Nn3c(s/c(=C4\C(=O)N(CC(C)C)c5ccccc54)c3=O)=NC21 (stereo not drawn)	46%	52.7%	-45.9% (active)	35.7%	26.1%	14.4%	76.5%	31.9%
NS(=O)(=O)c1ccc(-n2nc(C(=O)N/N=C\c3ccc(F)cc3)cc2-c2ccc(Br)cc2)cc1	69.7%	86.1%	-1.32% (active)	62.8%	55.1%	82.8%	86.9%	61.8%
Nc1ccccc1-c1cc2c(c3c1[nH]c1ccccc13)CCCCC2	86.8%	108%	112%	96.2%	76%	76.3%	106%	88.9%
CC[C@H](C)C(=O)O[C@H]1CCC=C2C=C[C@H](C)[C@H](CC[C@@H]3CC=CC(=O)O3)[C@H]21	83.5%	87.5%	86%	85.9%	72.3%	48.5%	101%	72.5%
N#CC1=C(N)Oc2c(sc3c(Br)cccc23)C1c1ccc(Br)cc1 (stereo not drawn)	23.3%	48.3%	-53% (active)	24.4%	10.9%	26.6%	12.9%	17.8%
N#C/C(=C\c1cccc2cnccc12)n1nnc2cccc(F)c21	23.5%	17%	29%	21.5%	19.3%	10.4%	42.7%	62.1%
O=C(S)CNC(=O)c1ccccc1	102%	86.2%	104%	97.6%	98.7%	87.6%	101%	105%
COc1ccc(-c2ncnc3c2ncn3CC#CCCl)cc1	53.1%	50.1%	40.2%	48.9%	35.7%	52.5%	84.8%	72.6%
